The nature of test [1]: compounds binding Alexa647 anti-His antibody – biochemical, small-molecule microarray, 635 nm fluorescence, artefact control for SMM control protein annotation, primary screen (AID 1128).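 Further: score merges feature fluorescence with signal-to-noise for each printed compound spot.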 To be noted: higher = more signal.
Test [2] relates to Human papillomavirus type 1a E7 protein (residues 1-88). The test is described as follows: HPV1a E7 small-molecule binders, primary screen, biochemical, small-molecule microarray, residues 1-88, 635 nm (AID 1129). To be noted: small-molecule microarray binding, fluorescence 635 nm; higher = more signal.
Test [3] addresses Focal adhesion kinase 1 (Homo sapiens) (UniProt Q05397). Kind of test: PTK2 protein binding on printed compound slides – biochemical, small-molecule microarray, 635/667 nm fluorescence, BSA, DTT, primary screen (AID 1130).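 Further: composite of spot emission at 667 nm and signal to noise over triplicate slides.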 To be noted: 635 nm fluorescence, higher = more signal.
For test [4], the system named is Fibrinogen (Alexa647-labelled). The test is described as follows: Alexa647-fibrinogen binding to printed small molecules – biochemical, small-molecule microarray, 635/667 nm fluorescence, artefact control for SMM control-protein annotation, profiling panel (AID 1131).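 Further: z-score merges 667 nm fluorescence with per-spot signal-to-noise over triplicate slides.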 To be noted: fibrinogen-A647 binding fluorescence, higher = more signal.
Test [5] concerns the target Follistatin (Homo sapiens) (UniProt P19883). The test is described as follows: FST protein binding to printed compounds – biochemical, small-molecule microarray, 635/667 nm fluorescence, primary screen (AID 1132). To be noted: 635 nm fluorescence, higher = more signal.
For test [6], the target named is Fibroblast growth factor 2 (Homo sapiens) (UniProt P09038). Kind of test: basic fibroblast growth factor binding to printed compounds – biochemical, small-molecule microarray, 635/667 nm fluorescence, primary screen (AID 1133). To be noted: FGF2, fluorescence 635/667, higher = more signal.
Sequence of Fibroblast growth factor 2 (Homo sapiens) (P09038 whole entry, looked up): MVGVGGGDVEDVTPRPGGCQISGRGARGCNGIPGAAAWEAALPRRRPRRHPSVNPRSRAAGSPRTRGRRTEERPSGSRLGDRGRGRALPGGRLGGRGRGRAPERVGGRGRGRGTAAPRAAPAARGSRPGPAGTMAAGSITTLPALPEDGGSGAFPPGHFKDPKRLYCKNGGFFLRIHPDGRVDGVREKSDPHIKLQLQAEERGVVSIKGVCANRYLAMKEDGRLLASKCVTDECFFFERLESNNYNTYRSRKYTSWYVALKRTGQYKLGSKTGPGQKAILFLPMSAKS
Test [7] can be described thus: JC-1 mitochondrial potential readout, lung cancer cells – cell-based, A549, JC-1 fluorescence, basal, 24 h, 100 nL, profiling panel (AID 1138).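 Further: A549 lung adenocarcinoma cells under basal conditions with no added stimulus; test concentration not given here.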 To be noted: higher = more signal.
For the next test, the system named is Lefty1. The test is described as follows: Lefty1 protein binding to printed compounds – biochemical, small-molecule microarray, 635/667 nm fluorescence, primary screen (AID 1139). To be noted: fluorescence 635/667, higher = more signal.
In test [8] the test system is wheat germ agglutinin (Triticum aestivum), Alexa647-labelled. Kind of test: Alexa647-WGA lectin binding to printed small molecules – biochemical, small-molecule microarray, 635/667 nm fluorescence, artefact control for SMM control-protein annotation, profiling panel (AID 1140).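 Further: score merges 667 nm feature emission with signal to noise over triplicate slides.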 To be noted: WGA-A647 binding, 635 nm fluorescence, higher = more signal.
The target in test [9] is Luciferin 4-monooxygenase (Photinus pyralis) (UniProt P08659). The test is described as follows: inhibition of purified Photinus pyralis luciferase – biochemical, luminescence, purified enzyme, 2006 set, primary screen (AID 1141).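 Further: cell-free assay with purified firefly luciferase at 100 ng per well in PBS; test concentration not given here.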 To be noted: purified firefly luciferase, SteadyGlo luminescence, 30 min; higher = more signal, called active from +8 up or from −8 down.
Sequence of Luciferin 4-monooxygenase (Photinus pyralis) (P08659 whole entry, looked up): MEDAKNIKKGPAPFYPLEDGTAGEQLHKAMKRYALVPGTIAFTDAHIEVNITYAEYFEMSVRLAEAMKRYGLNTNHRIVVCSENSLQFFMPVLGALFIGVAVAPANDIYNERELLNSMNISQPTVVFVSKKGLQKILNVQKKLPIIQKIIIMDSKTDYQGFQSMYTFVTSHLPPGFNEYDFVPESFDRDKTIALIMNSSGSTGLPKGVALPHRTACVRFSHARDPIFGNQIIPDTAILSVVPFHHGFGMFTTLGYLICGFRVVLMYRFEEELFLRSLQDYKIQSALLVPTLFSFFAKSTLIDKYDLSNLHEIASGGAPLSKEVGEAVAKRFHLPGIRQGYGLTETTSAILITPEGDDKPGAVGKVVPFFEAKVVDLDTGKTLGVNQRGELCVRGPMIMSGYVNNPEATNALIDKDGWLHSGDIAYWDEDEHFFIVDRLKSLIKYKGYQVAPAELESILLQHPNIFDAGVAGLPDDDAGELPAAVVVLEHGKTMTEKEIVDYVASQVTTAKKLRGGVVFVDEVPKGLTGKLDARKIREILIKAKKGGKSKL

Activity calls are given as the source filed them.

From PubChem BioAssay come the findings set out here.

Sequence of Focal adhesion kinase 1 (Homo sapiens) (Q05397 whole entry, looked up): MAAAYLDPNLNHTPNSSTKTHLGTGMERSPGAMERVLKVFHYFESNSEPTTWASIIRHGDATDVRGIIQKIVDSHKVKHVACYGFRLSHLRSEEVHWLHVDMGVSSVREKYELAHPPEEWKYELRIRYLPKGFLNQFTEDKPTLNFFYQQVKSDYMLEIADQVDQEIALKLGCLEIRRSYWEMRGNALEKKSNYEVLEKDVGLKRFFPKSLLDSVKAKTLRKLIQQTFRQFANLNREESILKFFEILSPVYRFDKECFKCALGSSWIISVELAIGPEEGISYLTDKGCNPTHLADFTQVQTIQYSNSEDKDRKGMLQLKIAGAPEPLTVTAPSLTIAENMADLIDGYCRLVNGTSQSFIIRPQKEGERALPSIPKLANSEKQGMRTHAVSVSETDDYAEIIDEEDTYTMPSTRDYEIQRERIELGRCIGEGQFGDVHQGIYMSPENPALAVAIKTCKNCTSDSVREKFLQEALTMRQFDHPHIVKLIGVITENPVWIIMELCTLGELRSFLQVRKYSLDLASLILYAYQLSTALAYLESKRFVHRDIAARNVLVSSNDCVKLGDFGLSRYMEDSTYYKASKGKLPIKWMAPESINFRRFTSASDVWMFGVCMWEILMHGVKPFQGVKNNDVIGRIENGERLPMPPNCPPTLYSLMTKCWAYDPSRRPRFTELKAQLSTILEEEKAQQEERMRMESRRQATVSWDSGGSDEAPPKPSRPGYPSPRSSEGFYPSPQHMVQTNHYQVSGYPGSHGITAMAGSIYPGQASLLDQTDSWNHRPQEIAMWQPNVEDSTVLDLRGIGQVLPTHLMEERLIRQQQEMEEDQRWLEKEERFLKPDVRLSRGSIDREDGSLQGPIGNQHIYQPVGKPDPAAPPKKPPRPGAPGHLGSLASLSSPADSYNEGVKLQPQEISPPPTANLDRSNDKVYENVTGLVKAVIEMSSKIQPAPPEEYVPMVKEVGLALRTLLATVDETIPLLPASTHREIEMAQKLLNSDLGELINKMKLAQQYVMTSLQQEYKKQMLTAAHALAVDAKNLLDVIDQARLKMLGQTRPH
Sequence of Follistatin (Homo sapiens) (P19883 whole entry, looked up): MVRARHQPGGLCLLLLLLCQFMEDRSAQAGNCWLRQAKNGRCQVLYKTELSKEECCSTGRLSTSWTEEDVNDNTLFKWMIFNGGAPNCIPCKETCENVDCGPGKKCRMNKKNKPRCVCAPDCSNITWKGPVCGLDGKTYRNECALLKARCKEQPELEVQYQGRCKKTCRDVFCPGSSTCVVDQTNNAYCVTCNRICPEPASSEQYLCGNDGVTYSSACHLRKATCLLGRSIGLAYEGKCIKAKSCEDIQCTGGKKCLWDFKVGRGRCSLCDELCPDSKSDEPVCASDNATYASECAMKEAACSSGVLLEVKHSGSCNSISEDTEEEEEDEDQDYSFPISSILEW

Turning to `CCCC(=O)N(CCc1c[nH]c2ccccc12)[C@@H]1CC(C(=O)NCCO)=C[C@H](Oc2c(I)cc(CO)cc2OC)[C@H]1O`, the composite z-score in [1] was -0.156; in test [2] it was -0.064; in test [3], -0.185; in [4], -1.04; in test [5] it was 0.0919; in test [6], 0.289. The composite z-score with Lefty1 worked out at 0.0596; in test [8] it was 0.302. Besides, the z-score in [7] is 1.13; in test [9] it was -0.437 (inactive).

As to `Cc1ccc(S(=O)(=O)N2C[C@@H](C(=O)O)[C@H](Sc3ccccc3)C[C@H]2c2ccccc2)cc1`, the composite z-score in [1] was 0.617; in test [2], 1.23; in test [3], 1.07; in [4], 1.06; in [5], 0.999; in [6] it was -0.194. For the same compound, the figures for the composite z-score (in the test with Lefty1; in test [8]) were 0.697 and 1.03, respectively. In addition, the figures for the z-score in test [7] and in [9] were -0.0335 and 1.88 (inactive), respectively.

As to `CC(C)[Si](C#CCCCC#N)(Oc1ccccc1Br)C(C)C`, the composite z-score came to 0.259 in test [1]; 0.725 in test [2]; 0.3 in test [3]; 0.709 in test [4]; 0.269 in test [5]; 0.223 in test [6]. Moreover, the results for the composite z-score (in the test on Lefty1; in [8]) were 0.55 and 0.327, respectively. The z-score in test [7] is -0.0477; in test [9], -0.277 (inactive).

Regarding `CC[C@@H]1C=C(C(=O)O)[C@H](c2ccc(C)cc2)N1S(=O)(=O)c1ccc(C)cc1`, the composite z-score was -0.479 in test [1]; 1.23 in test [2]; 0.827 in test [3]; 0.915 in test [4]; 0.163 in test [5]; 0.0388 in test [6]. For the same compound, the composite z-score came to 0.285 in the test on Lefty1 and 0.568 in [8]. Besides, the z-score was -0.233 in [7] and 2.28 (inactive) in [9].

Turning to `COc1cc(OC)c(C(O)C2C=CC3C(=O)NC(=O)C3N2Nc2ccccn2)cc1Br` (stereo not given), the composite z-score amounted to 2.02 in [1]; 0.683 in test [2]; 0.124 in [3]; 0.368 in test [4]; 0.573 in [5]; 0.562 in test [6]. In addition, the composite z-score with Lefty1 was 0.483; in test [8] it was 0.0687. For the same compound, the z-score in [7] was 0.0938; in test [9], -1.36 (inactive).

For `CC1CC/C=C\[C@H]2OC34C=CCN(Cc5ccccc5)C(=O)[C@H]3N(C(C)CO)C(=O)[C@@H]4C2C(=O)O1` (stereo not given in full), the composite z-score in [1] was -0.216; in [2], -0.922; in [3], -0.286; in [4], -0.696; in test [5], 0.462; in test [6], -0.005. Also, the composite z-score in the test with Lefty1 is 1.06; in test [8], -0.626. The z-score in test [7] is 0.924; in test [9], -0.97 (inactive).

Consider `CC(C)N1CC=CC23O[C@@H]4C=CCOC(=O)[C@@H]4[C@H]2C(=O)N(CCCCCO)[C@@H]3C1=O` (stereo not given in full), for which the composite z-score in test [1] is 2.11; in [2], -0.01; in test [3], 0.345; in test [4], -1.86; in test [5] it was -0.382; in [6], -0.377. For the same compound, the composite z-score in the test on Lefty1 amounted to 0.204; in test [8], 0.0322. Further, the z-score in [7] is -0.178; in [9], -3.48 (inactive).

Consider `COC(=O)C(CC#Cc1ccc2c(c1)[C@]1(C(=O)N2)[C@H](c2ccc(O)cc2)N2[C@H](c3ccccc3)[C@H](c3ccccc3)OC(=O)[C@H]2[C@@H]1C(=O)N1CCN(c2ncccn2)CC1)C(=O)OC`, for which the composite z-score turned out to be 3.29 in test [1]; 1.23 in test [2]; 0.809 in [3]; 0.975 in test [4]; 0.771 in test [5]; 0.208 in test [6]. In addition, the composite z-score in the test with Lefty1 is 0.162; in test [8] it was 1.2. Moreover, the z-score in [7] is -0.35; in test [9], -0.078 (inactive).

With `OB1C=CCC(CCc2ccccc2)O1` (stereo not given), the composite z-score was -0.837 in [1]; -0.692 in test [2]; -0.153 in [3]; -0.894 in test [4]; 0.0417 in test [5]; 0.712 in test [6]. Besides, the composite z-score in the test on Lefty1 was -0.732; in [8] it was -0.477. Also, the z-score is 1.13 in [7] and -1.83 (inactive) in test [9].

On to `O=C(CS)NCCCCCNC(=O)[C@H]1C[C@H]2C(=O)NCC(=O)N2[C@H]1c1ccc(O)cc1`, for which the composite z-score in test [1] is -0.0453; in test [2] it was -1.16; in test [3], -0.437; in test [4], -3.23; in [5], -0.0739; in test [6], 0.258. Also, the composite z-score is 0.0911 with Lefty1 and -0.125 in [8]. In addition, the z-score in test [7] was -0.0966; in test [9], 0.612 (inactive).

Take `NCCCCCCNC(=O)[C@H]1C[C@H]2C(=O)N[C@@H](Cc3ccccc3)C(=O)N2[C@H]1c1cccc(OCCO)c1`: the composite z-score in test [1] was 0.786; in test [2] it was 0.248; in test [3] it was 0.376; in test [4], 0.72; in [5] it was 1.08; in test [6] it was -0.044. Moreover, the composite z-score was 0.0358 in the test with Lefty1 and 0.961 in test [8]. In addition, the z-score in test [7] was 0.481; in [9], 0.0326 (inactive).

In the case of `CN(C)C(=O)[C@]1(Cc2ccccc2)N=C(c2ccc(OCCCO)cc2)O[C@@H]1c1ccccc1N=[N+]=[N-]`, the composite z-score was found to be 2.47 in test [1]; 1.2 in [2]; 0.203 in [3]; 0.96 in [4]; 1.33 in test [5]; 1.63 in test [6]. Further, the results for the composite z-score (in the test with Lefty1; in test [8]) were 0.244 and 0.702, respectively. Also, the z-score was 0.702 in test [7] and -5.05 (inactive) in [9].

As to `COc1ccc([Si](C)(C)[C@H]2[C@H](CCn3cc([C@H](O)c4ccccc4)nn3)O[C@@]3(C(=O)N(C)c4ccccc43)[C@@H]2C)cc1`, the composite z-score is -0.0799 in test [1]; 0.0391 in test [2]; 0.254 in [3]; -1.37 in test [4]; 0.862 in test [5]; 0.322 in test [6]. Also, the values for the composite z-score (with Lefty1; in test [8]) were 1.23 and -0.0898, respectively. Also, the z-score is 1.65 in test [7] and -0.0548 (inactive) in [9].

For `[N-]=[N+]=Nc1ccccc1C[C@@]1(C(=O)N2CCCCC2)N=C(c2ccc(OCCCO)cc2)O[C@@H]1c1ccccc1N=[N+]=[N-]`, the composite z-score in test [1] is 2.17; in test [2], 1.19; in test [3] it was 0.362; in [4], 0.98; in test [5], 1.29; in test [6] it was 0.592. The composite z-score in the test with Lefty1 is -0.271; in [8], 1.3. For the same compound, the z-score was -1.21 in test [7] and -2.39 (inactive) in [9].

For `COCCOC(=O)N1C(=O)[C@@]2(c3cc(C#CC4(O)CCCCCC4)ccc31)[C@H](C(=O)Nc1nc3ccccc3s1)[C@H]1C(=O)O[C@H](c3ccccc3)[C@H](c3ccccc3)N1[C@@H]2c1ccccc1OCCO`, the composite z-score in test [1] amounted to 2.46; in test [2], 1.2; in test [3], 0.823; in [4], 0.981; in test [5] it was 1.01; in test [6], 1.37. For the same compound, the composite z-score is 0.581 in the test on Lefty1 and 1.08 in [8]. The z-score in test [7] was -1.13; in test [9], -3.04 (inactive).

As to `CO[C@H]1O[C@H](CO)[C@@H](OC(=O)Nc2ccccc2-c2ccccc2)[C@H](OC(=O)Nc2ccccc2-c2ccccc2)[C@@H]1OC(=O)Nc1ccccc1-c1ccccc1`, the composite z-score in [1] amounted to 0.747; in [2], 1.23; in test [3] it was 0.993; in [4], 0.906; in [5], 1.2; in test [6] it was 0.814. The composite z-score was found to be 0.55 with Lefty1 and 0.827 in test [8]. The z-score was -0.00054 in [7] and -0.858 (inactive) in test [9].

`COCCOC(=O)N1C(=O)[C@@]2(c3ccccc31)[C@H](C(=O)N1CCCCCCC1)[C@H]1C(=O)O[C@H](c3ccccc3)[C@H](c3ccccc3)N1[C@@H]2c1ccc(OCCO)cc1`: the composite z-score in test [1] turned out to be 3.77; in test [2], 1.35; in test [3], 4.71; in [4] it was 1.04; in test [5] it was 1.58; in test [6] it was 1.88. In addition, the composite z-score in the test with Lefty1 came to 1.91; in test [8] it was 1.74. Further, the values for the z-score in test [7] and in [9] were -1.35 and -0.255 (inactive), respectively.
